In PubChem BioAssay AID463173 (ICCB-Longwood Screening Facility, Harvard Medical School, 2010):
About 4,300 (8.3%) of roughly 52,000 compounds were called active. No stated cut-off is given here; in the data, active means survival mostly below about 52% (no sharp cut-off); inactive means mostly above about 56%. The full list was thinned out, with actives kept by preference.

test system: DeltatarO mutant; assay: S. aureus survival, RN4220 and DeltatarO strains – OD600, teichoic acid synthesis inhibitors, primary screen (AID 463173); conditions: S. aureus RN4220 wild type/DeltatarO growth, OD600, 18 h, hits give low values, screened at 18.75 µg/mL (by protocol)

Q: For Cc1ccc(NC(=O)CSc2nc(-c3ccc(F)cc3)cc(C(F)(F)F)c2C#N)cc1, which survival is on record?
A: 63% (inactive)

Q: With CN(C)CCN(Cc1ccccc1)S(=O)(=O)c1ccc(-c2cc(C(F)(F)F)on2)s1 as the compound, how does the survival read?
A: 87% (inactive)

Q: With CC(=O)N1CCc2cc(Br)cc(S(=O)(=O)N3CCN(c4cccc(C)c4)C(C)C3)c21 (stereo unspecified) as the compound, how does the survival read?
A: 74% (inactive)

Q: With CCSc1nc2ccc(N)cc2s1 as the compound, how does the survival read?
A: 108% (inactive)

Q: COCCNC(=O)CSc1nc2ccccc2nc1Cc1ccc(C)cc1 was tested. Which survival did it give?
A: 78% (inactive)

Q: COc1ccc(-c2nc(CSCC(=O)N3CCN(c4cc(Cl)ccc4C)CC3)c(C)o2)cc1 was tested. Which survival did it give?
A: -4% (active)

Q: How did the survival turn out when CN1C(=O)Cc2cc(S(=O)(=O)NCc3ccccc3Cl)ccc21 was run?
A: 90% (inactive)

Q: CCOC(=O)c1ccc(NC(=O)c2ncn(-c3ccccc3)n2)cc1 was tested. Which survival did it give?
A: 99% (inactive)

Q: Which survival does the source give for CCC(CC)C(=O)Nc1cccc(-c2nc3cccnc3s2)c1 here?
A: 80% (inactive)

Q: For CCC(CC)c1nc2ccccc2c(=O)[nH]1, which survival is on record?
A: 98% (inactive)

Q: How did the survival turn out when O=C(c1ccccc1)C(Nc1ccccn1)c1ccccc1 (stereo unspecified) was run?
A: 99% (inactive)

Q: With Cc1ccc2cc(CN(Cc3ccccc3)C(=O)C3CC3)c3nnnn3c2c1 as the compound, how does the survival read?
A: 100% (inactive)

Q: With O=C(NCCc1ccccc1)C1COc2ccccc2C1 (stereo unspecified) as the compound, how does the survival read?
A: 37% (active)

Q: For CCc1ccc(NC(=O)Cn2nc(SC)c(S(=O)(=O)c3ccc(OC)cc3)c2N)cc1, which survival is on record?
A: 118% (inactive)

Q: For CN(C)S(=O)(=O)N(CC(=O)NCCSCc1ccc(Cl)cc1Cl)c1ccccc1, which survival is on record?
A: 47% (active)

Q: For COc1cccc(NC(=O)CCN2C(=O)c3ccccc3Sc3ncccc32)c1, which survival is on record?
A: 102% (inactive)

Q: Which survival does the source give for COc1ccccc1NC(=O)c1c(NC(=O)c2cccs2)sc2c1CCC(C(C)(C)C)C2 (stereo unspecified) here?
A: 139% (inactive)

Q: Which survival does the source give for COCCn1c(C)cc(O)c(C(c2ccccc2)N2CCN(C)CC2)c1=O (stereo unspecified) here?
A: 95% (inactive)

Q: How did the survival turn out when CCCCCOc1ccccc1CN1C(=O)C(=O)c2cc(C)ccc21 was run?
A: 151% (inactive)

Q: For Cc1cccc(C(=O)Nc2nnc(S(=O)(=O)N3c4ccccc4CC3C)s2)c1 (stereo unspecified), which survival is on record?
A: 16% (active)

Q: How did the survival turn out when COc1ccc(Nc2cc(C)nc(-n3nc(C)cc3C)n2)cc1Cl was run?
A: 81% (inactive)

Q: For COc1ccc(CCNS(=O)(=O)c2ccc(N3CCCCS3(=O)=O)cc2)cc1OC, which survival is on record?
A: 69% (inactive)

Q: COc1cc(OC)c(NS(=O)(=O)c2cc(-c3cnc(C)o3)ccc2OC)cc1Cl was tested. Which survival did it give?
A: 67% (inactive)

Q: Which survival does the source give for COc1cccc(C(=O)CN2CCN(S(=O)(=O)c3ccc(Cl)cc3)CC2)c1 here?
A: 74% (inactive)

Q: Which survival does the source give for Cc1cc(Nc2cc(Cl)ccc2C)n2nc(Cc3ccccc3)nc2n1 here?
A: 50% (inactive)

Q: COc1cccc(C(c2sc3nc(-c4ccco4)nn3c2O)N2CCCC2)c1 (stereo unspecified) was tested. Which survival did it give?
A: 71% (inactive)

Q: CCc1ccc2oc(-c3cc(NC(=O)c4cccs4)ccc3Cl)nc2c1 was tested. Which survival did it give?
A: 19% (active)

Q: Cc1ccc(S(=O)(=O)N2CCC(C(=O)NCc3ccccc3Cl)CC2)cc1 was tested. Which survival did it give?
A: 74% (inactive)

Q: With Cc1ccc(C)c(NC(=O)CSc2nnc3[nH]c(=O)cc(-c4ccccc4)n23)c1 as the compound, how does the survival read?
A: 105% (inactive)

Q: Which survival does the source give for COc1ccc2oc(=O)c(C(=O)N3CCC(C(N)=O)CC3)cc2c1 here?
A: 79% (inactive)

Q: Which survival does the source give for CC(=O)Nc1ccc(NS(=O)(=O)c2c(C)nc3sccn3c2=O)cc1 here?
A: 61% (inactive)

Q: For COC(=O)c1ccc(C=Nc2ccc(O)c(-c3nc4ccccc4o3)c2)cc1, which survival is on record?
A: 93% (inactive)

Q: How did the survival turn out when COc1cccc(/C=N/NC(=O)COc2c(C)cccc2C)c1O was run?
A: 88% (inactive)

Q: Which survival does the source give for CCOc1ccc(C(=O)Nc2ccc3oc(-c4ccc(Br)cc4)nc3c2)cc1 here?
A: 68% (inactive)

Q: O=C(CSc1ncc(-c2ccccc2)[nH]1)Nc1cccc(Br)c1 was tested. Which survival did it give?
A: 9% (active)

Q: COc1cccc(CNC(=O)CCc2nc(-c3ccc(C)cc3)no2)c1 was tested. Which survival did it give?
A: 145% (inactive)

Q: For Cc1cc(C)c2oc(C(=O)Nc3ccc(S(=O)(=O)N4CCCCC4)cc3)cc(=O)c2c1, which survival is on record?
A: 45% (active)

Q: With Cc1nc(SCC(=O)Nc2nsc(-c3ccc(C(C)(C)C)cc3)n2)c2c3c(sc2n1)CCCC3 as the compound, how does the survival read?
A: 78% (inactive)

Q: With CCn1ccc2c(OCC(=O)Nc3ccc(OC)cc3OC)cccc2c1=O as the compound, how does the survival read?
A: 20% (active)

Q: Cc1ccc(NC(=O)c2nc(S(C)(=O)=O)ncc2N(Cc2ccco2)Cc2cccs2)c(C)c1 was tested. Which survival did it give?
A: 38% (active)

Q: Which survival does the source give for COc1ccccc1CNC(=O)C1CCN(c2nnc(C)c3c(C)n(-c4ccccc4)nc23)CC1 here?
A: 104% (inactive)

Q: COc1ccc(CNc2ccc(-c3ccc(OC)cc3)nn2)cc1 was tested. Which survival did it give?
A: 80% (inactive)

Q: Which survival does the source give for O=C(NCCc1csc(-c2cccc(F)c2)n1)c1ccc(Br)o1 here?
A: 83% (inactive)

Q: Cc1ccc(CNC(=O)c2c(O)nc3ccccn3c2=O)cc1 was tested. Which survival did it give?
A: 89% (inactive)

Q: How did the survival turn out when O=C(O)CSc1nc2ccc(Cl)cc2[nH]1 was run?
A: 84% (inactive)

Q: Cc1ccc2c(c1)c(=O)c1ccccc1n2CCCC(=O)Nc1ccc(C)c(F)c1 was tested. Which survival did it give?
A: 105% (inactive)

Q: With CCOC(=O)c1oc2c(c1C)-c1nn(Cc3ccccc3Cl)cc1CC2 as the compound, how does the survival read?
A: 38% (active)

Q: For CCOc1cc2sc(N3CCC(C(=O)Nc4ccc(CC)cc4)CC3)nc2cc1Br, which survival is on record?
A: 86% (inactive)

Q: Which survival does the source give for O=C1c2ccccc2-c2n[nH]c(=S)nc21 here?
A: 64% (inactive)

Q: For Cc1c(NC(=O)c2cc(-c3ccc(Cl)c(Cl)c3)on2)c(=O)n(-c2ccccc2)n1C, which survival is on record?
A: 38% (active)

Q: For Cc1ccc(O)c(-c2ccnc3cc(-c4ccc(Cl)cc4)nn23)c1, which survival is on record?
A: 86% (inactive)

Q: Which survival does the source give for Cn1c(SCC(=O)N2c3ccccc3Sc3ccccc32)nnc1-c1ccco1 here?
A: 77% (inactive)

Q: CCCc1nc2sc3c(c2c(=O)n1N)CCCC3 was tested. Which survival did it give?
A: 97% (inactive)

Q: For CCCCN1C(=O)CN(C2CCCCCC2)C(=O)C1c1ccc(OCCC)c(OC)c1 (stereo unspecified), which survival is on record?
A: 66% (inactive)

Q: Cc1ccccc1CN1CCc2nc(N3CCN(c4ccccn4)CC3)ncc2C1 was tested. Which survival did it give?
A: 94% (inactive)

Q: O=C(O)c1ccc(NC(=O)c2cn(-c3ccccc3)nc2-c2ccc(Br)cc2)cc1 was tested. Which survival did it give?
A: 24% (active)

Q: How did the survival turn out when CCOC(=O)COc1ccc(/C=C(\C#N)c2nc3ccc(C)cc3[nH]2)cc1OC was run?
A: 43% (active)

Q: How did the survival turn out when CCOC(=O)c1scc(-c2ccccc2)c1S(=O)(=O)Nc1ccc(N(C)C)cc1 was run?
A: 86% (inactive)

Q: Cc1ccc(CNC(=O)c2sc3nc(-c4ccccc4)cn3c2C)cc1 was tested. Which survival did it give?
A: 123% (inactive)

Q: For O=C(CNS(=O)(=O)c1ccc(Br)s1)N1CCN(c2ccc(F)cc2)CC1, which survival is on record?
A: 27% (active)

Q: How did the survival turn out when Cc1ccc(S(=O)(=O)N2CCN(S(=O)(=O)c3ccc(C)cc3)CC2)cc1 was run?
A: 96% (inactive)

Q: Which survival does the source give for C/C(=N\NC(=O)CNc1ccccc1)c1ccccc1 here?
A: 85% (inactive)

Q: With CCn1c(SCC(=O)Nc2ccccc2C(=O)OC)nc2ccsc2c1=O as the compound, how does the survival read?
A: 94% (inactive)

Q: CCc1ccc(-n2nc(C)c3c(C(=O)Nc4ccc(Cl)cc4)cc(C)nc32)cc1 was tested. Which survival did it give?
A: 66% (inactive)

Q: How did the survival turn out when CN(C)CCNC(=O)c1ccc(-n2c(-c3ccccc3)cc3c2CCCC3)cc1 was run?
A: 33% (active)

Q: Which survival does the source give for Cc1cc(Cl)ccc1OCC(=O)N1CCC(c2nc3ccccc3s2)CC1 here?
A: 21% (active)

Q: With CCOC(=O)c1c(CC(C)C)csc1NC(C)=O as the compound, how does the survival read?
A: 71% (inactive)

Q: Which survival does the source give for COc1ccc(OC)c(CNC(=O)CCc2c(C)nc3c(c2C)c(=O)n(C)c(=O)n3C)c1 here?
A: 89% (inactive)

Q: CCN(CC)c1ccc(C(=O)N2CCC(c3ccncc3)CC2)cc1 was tested. Which survival did it give?
A: 88% (inactive)

Q: CCSc1nc2c([nH]c3ccccc32)c(=O)n1-c1cccc(OC)c1 was tested. Which survival did it give?
A: 94% (inactive)

Q: Which survival does the source give for COc1cccc(-n2c(=O)c3sc4ccccc4c3n(CC(=O)NC3CCCCC3)c2=O)c1 here?
A: 126% (inactive)

Q: CCCCN(CCCC)S(=O)(=O)c1ccc(NC(=O)c2c(-c3ccccc3)noc2C)cc1 was tested. Which survival did it give?
A: 60% (inactive)

Q: Cc1cccc(C)c1NC(=O)CN(Cc1ccc(Br)cc1)S(=O)(=O)c1ccccc1 was tested. Which survival did it give?
A: 60% (inactive)

Q: With O=[N+]([O-])c1cc(-c2nc(-c3ccccc3)no2)ccc1NCc1ccco1 as the compound, how does the survival read?
A: 64% (inactive)

Q: N#Cc1cc2c(=O)n3ccccc3nc2n(-c2nnc(SCc3ccccc3F)s2)c1=O was tested. Which survival did it give?
A: 81% (inactive)

Q: For Cc1ccc(N2CC(NC(=O)Cc3cccs3)CC2=O)cc1C (stereo unspecified), which survival is on record?
A: 25% (active)

Q: Cc1nccn1S(=O)(=O)c1ccc(Cl)cc1Cl was tested. Which survival did it give?
A: 67% (inactive)

Q: How did the survival turn out when Cc1cccc(NC(=O)c2cc(S(=O)(=O)N3CCc4ccccc43)ccc2F)c1C was run?
A: 65% (inactive)

Q: With Cc1nc(CC(=O)Nc2cccc(C)c2C)cs1 as the compound, how does the survival read?
A: 39% (active)

Q: How did the survival turn out when COc1ccc(CNc2nc(-c3ccco3)nn2S(=O)(=O)c2ccc(Cl)cc2)cc1OC was run?
A: 61% (inactive)

Q: Which survival does the source give for Cc1nn(S(=O)(=O)c2ccc(C(C)C)cc2)c(C)c1S(=O)(=O)N1CCCCC1 here?
A: 79% (inactive)

Q: Which survival does the source give for c1ccc(N2CCN(Cc3cccn3-c3nnc(N4CCN(C5CCCCC5)CC4)s3)CC2)cc1 here?
A: 76% (inactive)

Q: CCCC12CN3CC(C)(CN(C1)C3c1ccc(CC)cc1)C2=O (stereo unspecified) was tested. Which survival did it give?
A: 87% (inactive)

Q: How did the survival turn out when Cc1oc2ccc(O)c(CN(C)Cc3ccccc3)c2c1C(=O)Nc1ccccc1 was run?
A: 92% (inactive)

Q: CCOc1ccc2nc(NC(=O)c3nc(SCc4ccc(C)cc4)ncc3Cl)sc2c1 was tested. Which survival did it give?
A: 54% (inactive)

Q: Cc1ccc(NC(=O)c2ccc(=O)n(CC(=O)Nc3ccccc3)n2)cc1 was tested. Which survival did it give?
A: 85% (inactive)

Q: For Cc1ccsc1CN(C(=O)COc1ccc(Br)cc1)C1CCS(=O)(=O)C1 (stereo unspecified), which survival is on record?
A: 73% (inactive)

Q: How did the survival turn out when Cn1nc(-c2ccccc2F)c2cc(C(=O)NCc3ccccc3Cl)sc21 was run?
A: 56% (active)

Q: How did the survival turn out when O=c1cc(-c2ccccc2)nc(SCc2nc(-c3ccccc3Cl)no2)[nH]1 was run?
A: 69% (inactive)

Q: Which survival does the source give for CC(=O)Nc1ccc(NC(=O)C2CCN(c3c(NC(C)=O)c(C)nn3-c3ccccc3)CC2)cc1 here?
A: 67% (inactive)

Q: CCCN(CCC)C(=O)Cn1nnc2sc(-c3ccccc3)cc2c1=O was tested. Which survival did it give?
A: 70% (inactive)
